This is part of a sample that, as a whole, favours compounds with a hit. Of some 79,000 tested, about 15% had one in any assay. Calls of active or inactive are those of the source. No stated cut-off is given here; in the data, active means growth inhibition above about 70%; inactive means the rest.
Key:
[1] = NCI Yeast Anticancer Drug Screen. Data for the rad52 strain (AID 147);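 further: 0% = growth of vehicle-treated control cultures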; settings: S. cerevisiae rad52 mutant growth inhibition, active compounds read high
How it was run: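 Measured: yeast growth inhibition. System: strain with a defined DNA damage repair alteration. Reference: vehicle-treated control cultures.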

[2] = NCI Yeast Anticancer Drug Screen. Data for the wt1 strain (AID 149);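 further: 0% = growth of vehicle-treated wt1 cultures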; settings: S. cerevisiae wt1 strain (SPY 50644) growth inhibition, active compounds read high
How it was run: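 Yeast wt1 strain exposed to compounds; growth inhibition measured relative to vehicle-treated controls.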

[3] = NCI Yeast Anticancer Drug Screen. Data for the rad50EPP+ strain (AID 151);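 further: 0% = growth of vehicle-treated control cultures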; settings: S. cerevisiae rad50 mutant strain, active compounds read high
How it was run: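 One strain with a rad50 alteration (rad50EPP+) was compound-treated, its growth then compared to that of vehicle controls.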

[4] = NCI Yeast Anticancer Drug Screen. Data for the mgt1 strain (AID 153); settings: S. cerevisiae mgt1 mutant growth inhibition, active compounds read high
How it was run: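 After exposure of the mgt1 yeast mutant to compound, growth was measured and reported as inhibition compared with vehicle controls.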

[5] = NCI Yeast Anticancer Drug Screen. Data for the rad50 strain (AID 155);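 further: 0% = growth of vehicle-only cultures of the same strain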; settings: S. cerevisiae rad50 strain growth inhibition, active compounds read high
How it was run: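 Yeast carrying a defined DNA repair defect were exposed to test compounds, and growth was compared with vehicle-treated controls to give percent inhibition.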

[6] = NCI Yeast Anticancer Drug Screen. Data for the mec2-1 strain (AID 157); settings: S. cerevisiae mec2-1 strain, active compounds read high
How it was run: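 Test agents were screened against the mec2-1 yeast strain, with defined DNA repair or cell cycle alteration. Growth was scored as inhibition against vehicle-only controls.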

[7] = NCI Yeast Anticancer Drug Screen. Data for the rad14 strain (AID 159);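 further: 0% = growth of vehicle-treated control cultures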; settings: S. cerevisiae rad14 strain growth inhibition, active compounds read high
How it was run: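 Yeast cells carrying a defined DNA-repair defect were exposed to compounds, and growth inhibition was calculated relative to vehicle-treated control cultures.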

[8] = NCI Yeast Anticancer Drug Screen. Data for the sgs1 mgt1 strain (AID 161);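 further: 0% = growth of cultures given vehicle only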; settings: S. cerevisiae sgs1 mgt1 strain, active compounds read high
How it was run: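 Read-out: growth inhibition vs vehicle controls. Cells: mutant yeast strain deficient in DNA damage repair.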

[9] = NCI Yeast Anticancer Drug Screen. Data for the CLN2oe strain (AID 163);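 further: 0% = growth of vehicle-only control cultures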; settings: S. cerevisiae CLN2oe strain, active compounds read high
How it was run: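 Here, growth inhibition in a cell-cycle-altered yeast strain after compound exposure was quantified against vehicle control growth.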

[10] = NCI Yeast Anticancer Drug Screen. Data for the cln2 rad14 strain (AID 165);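 further: 0% = growth equal to vehicle treated cultures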; settings: S. cerevisiae cln2 rad14 strain, active compounds read high
How it was run: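 Growth of compound-exposed yeast (cln2 rad14 genotype) measured and expressed as inhibition relative to vehicle.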

[11] = NCI Yeast Anticancer Drug Screen. Data for the bub3 strain (AID 167); settings: S. cerevisiae bub3 mutant strain, active compounds read high
How it was run: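 Compounds were applied to a genetically altered yeast strain carrying a cell-cycle control defect. Growth inhibition was scored against vehicle-treated controls.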

[12] = NCI Yeast Anticancer Drug Screen. Data for the wt2 strain (AID 169);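 further: 0% = growth of vehicle-treated yeast cultures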; settings: S. cerevisiae wt2 strain growth inhibition, active compounds read high
How it was run: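 Genetically defined yeast strains from a DNA-repair/cell-cycle panel were used. Compound-exposed yeast growth was measured, and the inhibition was calculated relative to vehicle treatment.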

[13] = NCI Yeast Anticancer Drug Screen. Data for the mlh1 strain (AID 171);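 further: 0% = growth of vehicle-treated control cultures of the same strain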; settings: S. cerevisiae mlh1 strain growth inhibition, active compounds read high
How it was run: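 Here the genetically defined yeast mutant is grown with each compound, and the extent to which its growth falls below that of vehicle-exposed cells is reported.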

[14] = NCI Yeast Anticancer Drug Screen. Data for the sgs1 strain (AID 173);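 further: 0% = growth of vehicle-only control cultures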; settings: S. cerevisiae sgs1 mutant, active compounds read high
How it was run: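 Relative growth inhibition, referenced to vehicle, was determined in a yeast strain with a defined alteration affecting DNA damage repair or cell cycle control after compound exposure.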

[15] = NCI Yeast Anticancer Drug Screen. Data for the rad18 strain (AID 177); settings: S. cerevisiae rad18 mutant growth inhibition, active compounds read high
How it was run: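 Screen uses a yeast strain with a defined lesion in DNA damage repair; compound effect is read as loss of growth compared to untreated vehicle cultures.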

[16] = at 5.0 µM (retest, dose inferred, filed as 0.5)
[17] = at 50.0 µM (retest, dose inferred, filed as 5.0)

Measured: growth inhibition

CC(C)(CN1CCCCC1)C(=O)CC(SCCS(=O)(=O)O)c1ccccc1 (stereo not given)
inactive: [1]; at 1.2 µM 6% | [1]; at 3.7 µM 4% | [1]; at 11.0 µM 25% | [1]; at 33.0 µM 34% | [1]; at 100.0 µM 18% | [2]; at 1.2 µM -63% | [2]; at 3.7 µM 1% | [2]; at 11.0 µM 0% | [2]; at 33.0 µM 4% | [2]; at 100.0 µM 10% | [3]; at 1.2 µM 1% | [3]; at 3.7 µM 0% | [3]; at 11.0 µM -1% | [3]; at 33.0 µM -1% | [3]; at 100.0 µM -5% | [4]; at 1.2 µM 1% | [4]; at 3.7 µM 5% | [4]; at 11.0 µM 6% | [4]; at 33.0 µM 8% | [4]; at 100.0 µM 12% | [5]; at 1.2 µM 1% | [5]; at 3.7 µM 4% | [5]; [16] 10% | [5]; at 11.0 µM 8% | [5]; at 33.0 µM 14% | [5]; [17] 7% | [5]; at 50.0 µM 9.6% | [5]; at 100.0 µM 11% | [6]; at 1.2 µM -1% | [6]; at 3.7 µM -4% | [6]; [16] 11% | [6]; at 11.0 µM 0% | [6]; at 33.0 µM 9% | [6]; [17] -3% | [6]; at 50.0 µM -12.1% | [6]; at 100.0 µM 8% | [7]; at 1.2 µM 3% | [7]; at 3.7 µM 9% | [7]; at 11.0 µM 17% | [7]; at 33.0 µM 31% | [7]; at 100.0 µM 39% | [8]; [16] 17% | [8]; [17] 1% | [8]; at 50.0 µM -2% | [9]; at 1.2 µM -6% | [9]; at 3.7 µM 0% | [9]; at 11.0 µM 8% | [9]; at 33.0 µM 15% | [9]; at 100.0 µM 31% | [10]; [17] 69% | [10]; at 50.0 µM 46.3% | [11]; at 1.2 µM -1% | [11]; at 3.7 µM -6% | [11]; [16] 19% | [11]; at 11.0 µM -1% | [11]; at 33.0 µM 5% | [11]; [17] 32% | [11]; at 50.0 µM 12.1% | [11]; at 100.0 µM 13% | [12]; at 1.2 µM 0% | [12]; at 3.7 µM 2% | [12]; at 11.0 µM 5% | [12]; at 33.0 µM 11% | [12]; at 100.0 µM 15% | [13]; at 1.2 µM 0% | [13]; at 3.7 µM 2% | [13]; at 11.0 µM 3% | [13]; at 33.0 µM 6% | [13]; at 100.0 µM 13% | [14]; at 1.2 µM 3% | [14]; at 3.7 µM 6% | [14]; at 11.0 µM 7% | [14]; at 33.0 µM 19% | [14]; at 100.0 µM 22% | [15]; at 1.2 µM 10% | [15]; at 3.7 µM 11% | [15]; at 11.0 µM 16% | [15]; at 33.0 µM 26% | [15]; at 100.0 µM 37%
active: [10]; [16] 72%

— PubChem BioAssay (NCI)
